Results on 102 compounds are retold here after PubChem BioAssay AID777 (Sanford-Burnham Center for Chemical Genomics, 2007).

In all, about 96,000 compounds went through this assay and about 19,000 (20%) were called active. These entries were drawn from the full list. Values without a mark were called inactive.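 Rule for the calls: active = blocking of liver enzyme CYP2C9 beyond about 50% at 5 µM (limit read from the data); inactive = the rest.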

Cytochrome P450 2C9 (Homo sapiens), sequence (P11712 whole entry, looked up): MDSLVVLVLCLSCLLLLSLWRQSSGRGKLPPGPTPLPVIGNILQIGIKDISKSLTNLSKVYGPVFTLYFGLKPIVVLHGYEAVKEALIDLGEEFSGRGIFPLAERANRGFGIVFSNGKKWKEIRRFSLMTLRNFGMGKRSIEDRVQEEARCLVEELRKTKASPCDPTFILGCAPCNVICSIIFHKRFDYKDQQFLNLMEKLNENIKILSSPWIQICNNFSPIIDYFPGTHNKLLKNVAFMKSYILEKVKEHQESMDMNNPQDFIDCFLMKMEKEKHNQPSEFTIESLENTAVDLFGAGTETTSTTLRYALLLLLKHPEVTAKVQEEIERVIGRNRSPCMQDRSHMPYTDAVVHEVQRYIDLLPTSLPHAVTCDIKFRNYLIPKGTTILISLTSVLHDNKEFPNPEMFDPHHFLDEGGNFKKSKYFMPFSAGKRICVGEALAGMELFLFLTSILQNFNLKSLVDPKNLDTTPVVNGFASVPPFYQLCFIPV

The assay addresses Cytochrome P450 2C9 (Homo sapiens) (UniProt P11712). Briefly: blockers of cytochrome P450 2C9 activity – biochemical, luminescence, ADME assay, primary screen (AID 777). To be noted: CYP2C9 Supersomes, luciferin-H conversion, at 5 µM, active compounds read high.
With `Cc1ccc(SCCN2C(=O)NC(C)(C)C2=O)cc1`, the inhibition was 68.6% (active).
For `CN1CCN(c2ccc(NC(=O)COc3ccc(Cl)cc3Cl)cc2)CC1`, the inhibition is -16.8%.
Turning to `c1ccc(-c2cn3c(n2)CCc2ccc4cccnc4c2-3)cc1`, the inhibition was 20.7%.
Take `O=C(c1ccco1)N1CCN(C(=O)C2CC(c3ccc(Cl)c(Cl)c3)=NO2)CC1` (configuration not stated): the inhibition is 43.9%.
For `Cc1cc(Oc2ccccc2)nc(N2CCOCC2)n1` the value was 26.5%; for `CCCCNC(=O)c1ccccc1NC(=O)c1ccccc1N(C)S(C)(=O)=O`, -0.4%.
Take `Cc1c(C(=O)CN2CCOCC2)[nH]c2ccccc12`: the inhibition is -15.8%.
In the case of `O=C(NCc1ccccn1)c1c(O)c2c([nH]c1=O)CCCC2` it was 15%.
In the case of `Cc1nnc(SCC(=O)N(C(C)C)C(C)C)nc1C` it was -18.5%.
`CC1=Nn2c(nnc2-c2ccccc2)SC1`: the inhibition was -4.9%.
Turning to `CCOC(=O)C1CCN(C(=O)Cn2cc(C#N)c3ccccc32)CC1`, the inhibition is -6.6%.
For `COc1cccc2sc(Nc3nc(C)c(C(C)=O)s3)nc12`, the inhibition is 64.5% (active).
For `CCn1ncc(C2=NOC(C(=O)Nc3ccccc3C(=O)OC)C2)c1C` (configuration not stated), the inhibition was -34.3%.
In the case of `CCOc1cc(/C=C2/N=C(c3ccc(C(C)(C)C)cc3)OC2=O)cc(Cl)c1OS(C)(=O)=O` it was 30.3%; in that of `CCOc1ccc(NC(=O)CN(C)CC(=O)Nc2cccc(Cl)c2C)cc1OCC`, 56.1% (active); in that of `COC(=O)c1sccc1NC(=O)c1cc(OC)c(OC)c(OC)c1`, 7.6%.
In the case of `O=C(O)CSC(NC(=O)c1cccnc1)(C(F)(F)F)C(F)(F)F` it was 3.1%; in that of `O=C(NCCc1ccccc1)c1ccc(NC2=NC3CS(=O)(=O)CC3S2)cc1` (configuration not stated), 0.2%; in that of `Cc1occc1C(=O)NNC(=S)NCC(C)C`, 12.4%.
With `CC(C)NC(=O)CCCn1c(=S)[nH]c2cc3c(cc2c1=O)OCO3`, the inhibition is 12.3%.
On to `COC(=O)c1ccccc1NC(=O)Cn1nc(C(F)(F)F)c2c1CCC2`, for which the inhibition was 17.4%.
`COc1ccc(C(=O)Nc2nc(-c3ccc(S(=O)(=O)N4CCOCC4)cc3)cs2)cc1`: the inhibition was 62.5% (active).
In the case of `COc1ccc(C(=O)Nc2cc(C)ccc2NC(=O)COc2ccccc2)cc1` it was 6.9%.
In the case of `O=C1Nc2ccc(Br)cc2/C1=N/N=C/C1=C(N2CCOCC2)C(=C\c2ccccc2)/CC1` it was 84.9% (active).
For `CC1CCCC(NC(=O)CN2CCN(Cc3ccc(Cl)cc3)C2=O)C1C` (configuration not stated) the value was 15.9%.
Take `Cc1ccc2cc(CCNC(=O)c3c(-c4ccccc4Cl)noc3C)c(=O)[nH]c2c1`: the inhibition is 93.8% (active).
Consider `CCCCOc1ccc(Cl)cc1CSc1nncn1N`, for which the inhibition is 74.2% (active).
For the compound `c1ccc2cc(OCCN3CCCC3)ccc2c1`, the inhibition was 2.2%.
As for `COc1ccc(OCC(=O)N2CCOCC2)cc1`, the inhibition is 17.3%.
In the case of `CCn1c(C)nc2c1C(=O)c1ccccc1C2=O` it was -0.9%.
For `O=C(OCC(=O)c1cccs1)C1=COCCO1` the value was 0.5%; for `COc1ccccc1NC(=O)CSc1nc2sc(C)c(C)c2c(=O)n1Cc1ccco1`, 93.8% (active); for `COc1cc(C(=S)N2CCOCC2)cc(OC)c1OC(=O)c1cc([N+](=O)[O-])c(C)c([N+](=O)[O-])c1`, 5.7%.
For `CSc1ccc(/C=N\NC(=O)COc2ccc(Cl)cc2Br)cc1` the value was 36%; for `O=C(Nc1ccc(S(=O)(=O)N2CCc3ccccc3C2)cc1)c1ccccc1`, 1.2%.
As for `O=C(NCCN1C(=O)C2C3C=CC(C3)C2C1=O)Nc1ccccn1` (configuration not stated), the inhibition is -16.2%.
In the case of `Cc1cc(C)n(C(=O)c2ccc(C)c(S(=O)(=O)N3CCOCC3)c2)n1` it was 66.3% (active); in that of `S=c1nccc(-c2cc(Cl)sc2Cl)[nH]1`, -6.6%; in that of `CCOC(=O)c1c(N)sc(C(C)=O)c1C`, 25.8%.
For `COc1ccc(NC(=O)C2CCCN(S(=O)(=O)c3cccc4cccnc34)C2)cc1OC` (configuration not stated), the inhibition is -15.1%.
In the case of `CS(=O)(=O)N(CC(=O)Nc1ccc(F)cc1F)c1cccc([N+](=O)[O-])c1` it was 13.3%; in that of `COC(=O)c1cc(S(=O)(=O)NC2CCN(Cc3ccccc3)CC2)cn1C`, -9.6%; in that of `Cc1ccc(C(=O)/C=C/c2c(C)nn(-c3ccccc3)c2Cl)cc1`, 90.4% (active).
Take `CSC1=NCCN1C(=O)c1ccc(S(=O)(=O)N2CCOCC2)cc1`: the inhibition was 0.8%.
Consider `COc1ccc(CCNC(=O)c2cc3sccc3n2C)cc1OC`, for which the inhibition was 26.8%.
For `CCOC(=O)CN1CC23C=CC(O2)C(C(=O)Nc2ccc(F)cc2)C3C1=O` (configuration not stated), the inhibition is -21.8%.
`CC1(C)CC(=O)C(C2=NC(C)(C)Cc3ccccc32)=C(O)C1`: the inhibition is 5.8%.
Turning to `CC1(C)Oc2ccc(C(=O)N3CCOCC3)cc2N(CC(=O)Nc2ccccc2)C1=O`, the inhibition was 45.6%.
For `Cc1cccn2c(=O)c(/C=C3\SC(=S)N(CC(C)C)C3=O)c(NCCCOC(C)C)nc12` the value was 27%.
In the case of `CCOC(=O)CN(Cc1ccc(OC)c(OC)c1)S(=O)(=O)c1ccc(OC)cc1` it was 64% (active); in that of `Cc1sc2c(c1C)c(=O)n(-c1ccccc1)c1nncn21`, -2.8%; in that of `COc1ccc(-c2nnco2)cc1OC`, -14.9%.
For `COc1ccc(CCN2C(=O)c3[nH]nc(-c4ccccc4O)c3C2c2ccc(C)cc2)cc1OC` (configuration not stated), the inhibition was 58% (active).
For `O=S(=O)(NCCNS(=O)(=O)c1ccccc1)c1ccccc1` the value was 34.1%; for `Fc1ccc(Br)cc1/C=N/n1cnnc1`, 6.6%.
In the case of `CCCOc1ccc(Cn2c(O)cc(=O)[nH]c2=O)cc1` it was -7.9%; in that of `Nc1nnc(SCCN2C(=O)c3ccccc3S2(=O)=O)s1`, -0.2%.
For `Cn1c(SCC(=O)NC2CCCCC2)nnc1-c1cc2ccccc2o1` the value was 9.1%.
Take `Cn1nc(C(F)(F)F)c(C(=O)Nc2cccc(C(F)(F)F)c2)c1SCc1ccc(Cl)cc1`: the inhibition is 97.5% (active).
For `COc1ccc(-c2cc(C(=O)NC(C(=O)O)C(C)C)c(C)o2)cc1OC` (configuration not stated) the value was 21%; for `O=C(Nc1ncc2c(n1)-c1ccccc1OC2)c1ccc(Cl)cc1`, 25.3%.
Take `O=C(C1CCCO1)N1CCC(c2nc3ccccc3[nH]2)CC1` (configuration not stated): the inhibition was -3.1%.
In the case of `COc1ccccc1NC(=O)CSc1nnc(-c2ccoc2C)n1CCc1ccccc1`, the inhibition is 43.7%.
`CCOC(=O)CSc1nnc(CNc2ccc(F)cc2)o1`: the inhibition is 14.8%.
In the case of `Cc1ccc(Oc2ccc3c(c2)C(=O)N(c2cccc4cccnc24)C3=O)cc1` it was -11.5%; in that of `Nc1ncc(-c2cc3ccccc3oc2=O)s1`, 24%; in that of `COc1ccc(CCN(C(=O)COc2ccccc2)c2nc(-c3ccccc3)cs2)cc1OC`, 75.2% (active).
In the case of `CCCC(=O)Nc1ccc(Cl)c(NC(=O)c2ccc(Br)o2)c1`, the inhibition was 16.1%.
Take `CSc1ccccc1-c1nnc(-c2ccc(Cl)cc2)o1`: the inhibition is -19.4%.
In the case of `CON(C)S(=O)(=O)c1ccc2c(c1)NC(=O)C1CCCN21` (configuration not stated) it was 44%; in that of `C=CCNC(=O)CCCC(=O)NCC=C`, 8.2%.
In the case of `Cc1ccc(S(=O)(=O)N(CC(=O)NCCSC2CCCCC2)c2ccccc2F)cc1` it was -9.7%; in that of `O=C(Oc1ccc2c(c1)CCC2)N1CCOCC1`, 0.4%.
For `c1ccc(CSc2ncnc3c2sc2nc(N4CCOCC4)c4c(c23)CCCC4)cc1` the value was 10.4%; for `O=C(NC1CCCCC1)c1ccc(CNc2c(N3CCOCC3)c(=O)c2=O)cc1`, -23.2%; for `Cc1ccc(SCC(=O)c2cc(C)c(OC(=S)N(C)C)c(C)c2)cc1`, 58.6% (active).
On to `Oc1ccccc1/C=N/n1c(-c2cccs2)n[nH]c1=S`, for which the inhibition was 0.5%.
As for `CCOC(=O)CN(C)Cc1c[nH]c2ccccc12`, the inhibition was 1.3%.
Regarding `COc1ccc(-c2nnc(SC(=O)N3c4ccccc4Sc4ccccc43)o2)cc1`, the inhibition was 83.1% (active).
As to `Cc1ccc(C(c2nnnn2C(C)(C)C)N2CCc3ccccc3C2)cc1` (configuration not stated), the inhibition was -5.7%.
In the case of `CC(=O)NC1(c2cccc(F)c2)CCN(CC(=O)NC(C)C)CC1` it was 4.1%.
For `O=C(CN1CCN(c2ccccc2F)CC1)c1ccc2c(c1)OCO2` the value was 74.2% (active); for `CCc1c(C)n([O-])c2c([n+]1=O)CCCCC2`, -11.5%; for `N#CCCn1cnc2ccccc21`, -0.8%.
For `CCC(=O)Nc1nc(OC)cc(OC)n1` the value was 2.1%.
As for `O=C(Nc1ccc2c(c1)OCCO2)c1cnccn1`, the inhibition was 4.9%.
Take `O/N=C1\CC2(Cc3nonc31)OCCO2`: the inhibition is 4%.
In the case of `CCOC(=O)c1cccc(NC(=O)CCc2c(C)nc3ncnn3c2C)c1` it was 15.2%; in that of `COCCCN1C(=O)C(=O)/C(=C(/O)c2ccc3c(c2)CC(C)O3)C1c1cccnc1` (configuration not stated), -1%; in that of `Cc1ccc(C)c(NC(=O)C2CCCN2C(=O)OC(C)(C)C)c1` (configuration not stated), -1.5%.
In the case of `CC(Oc1ccc2ccccc2c1)C(=O)NNC(=S)NC(=O)c1ccco1` (configuration not stated) it was 85.3% (active); in that of `O=C(Nc1cccc(-c2nnc(-c3ccccc3)o2)c1)C1CCCO1` (configuration not stated), 27.5%; in that of `FC(F)(F)c1cnc(Oc2ccccc2-c2nnc(-c3ccc(Cl)cc3)o2)c(Cl)c1`, 81.1% (active).
As to `CCCCN1C(=O)CC(N2CCOCC2)C1=O` (configuration not stated), the inhibition is 1.5%.
As for `CC(C)NS(=O)(=O)c1ccc(CCC(=O)N2CCOCC2)cc1`, the inhibition is 0%.
For `Cc1nc(NNC(=O)c2ccccc2)cc(-c2ccccc2)n1` the value was 62.7% (active).
In the case of `Cc1ccn2cc(C(=O)NC3CCN(Cc4ccccc4)CC3)nc2c1` it was 16.4%; in that of `CC(N)C12CC3CC(CC(O)(C3)C1)C2` (configuration not stated), -4%.
In the case of `Cc1ccc(-c2noc(-c3ccccc3C(=O)NCC3CCCO3)n2)cc1` (configuration not stated) it was 70.8% (active); in that of `CCc1cc(=O)oc2cc(C)cc(OC(C)C(=O)O)c12` (configuration not stated), -7.1%.
With `O=C(Nc1ccc(Cl)cc1)c1cc2nc(C3CC3)cc(C(F)(F)F)n2n1`, the inhibition is -1.8%.
As for `CCN(CC)P(=O)(C(NC(=O)OC)C(F)(F)C(F)(F)C(F)(F)C(F)F)N(CC)CC` (configuration not stated), the inhibition was 21%.

In general, inhibition refers to the change of the read-out against control, counted positive when it falls.
